# Mot1-301 SUMO: SUMOylation pathway inhibition by Mot1-301 growth rescue. S. cerevisiae Mot1-301 growth rescue, ATP luminescence, 38.5C; percent above DMSO median, 100 means doubled. growth rescue, % at 18.8 µM. 1% of 320,000 active. AID 2716;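 active = every valid replicate shows activation above 250% relative to neutral control wells; inactive = the rest, any valid replicate at or below 250%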
# M18AAP inhibitor: PfM18AAP enzyme inhibition; recombinant PfM18AAP, H-Glu-NHMec fluorogenic cleavage; inhibition, % at 7.35 µM; 1.2% of 290,000 active;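 active = inhibition above the campaign mean inhibition over all tested compounds plus 3 SD, cut at about 28% in these data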
# ALR inh: human ALR oxidase inhibition via reduced H2O2 | AID 485317 | purified ALR, DTT oxidation, H2O2 HRP-luminol luminescence | 3.8% of 290,000 active | P55789 | inhibition, % (concentration not given with the values);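 active = mean replicate inhibition above about 79%, with every replicate also reaching it, limit read from the data; inconclusive = only one of the two criteria met; inactive = mean below limit and not every replicate reaching it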
# Target sequence (P55789 whole entry, looked up): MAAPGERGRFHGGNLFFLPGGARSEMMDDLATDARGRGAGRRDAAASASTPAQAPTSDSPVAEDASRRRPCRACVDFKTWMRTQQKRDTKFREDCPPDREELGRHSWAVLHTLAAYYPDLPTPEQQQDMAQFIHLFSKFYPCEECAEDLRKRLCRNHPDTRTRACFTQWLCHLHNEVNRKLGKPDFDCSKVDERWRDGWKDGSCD
# HIF act: HIF pathway transcriptional activation. 0.32% of 300,000 active. U2OS HRE-luciferase reporter, luminescence; normalized: DMSO 0%, desferrioxamine 100%. activation, % at 7.5 µM (by protocol);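 active = mean activation of at least 10% of the iron chelator positive control signal, with at least half of replicates also reaching 10%; inconclusive = mean and replicate majority disagree about reaching 10%; inactive = mean and most replicates under 10%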
# Numbers stand for hits; 0 = inactive; ? = inconclusive; - = not tested or not shown; + = active, no number. The list is not random: actives were taken first. Their share in the collection is about 5.3%.
SMILES,Mot1-301 SUMO,M18AAP inhibitor,ALR inh,HIF act
Cc1cc(C(=O)NNC(=O)CCN2CCN(c3ccccc3)CC2)c2ccccc2n1,0,0,98.2,0
O=C(COc1ccccc1)OCC(=O)c1c[nH]c2ccccc12,0,-,0,-
O=C(COc1ccc(S(=O)(=O)Nc2ccccc2)cc1)NCc1cccnc1,0,0,0,0
CCN(CCCCCN(C)C)Cc1cc2ccccc2o1,0,0,0,684
COC1=C/C(=C/c2c(O)c(C#N)c3ccccn23)C=CC1=O,0,0,91,0
CCn1c2ccccc2c2cc(NC(=O)CSc3nnc(-c4cccc(F)c4)o3)ccc21,0,0,0,0
Cc1cccc(C(=O)NC2CCN(C(=O)Nc3ccc(F)cc3)CC2)c1,0,0,0,0
CCOC(=O)CNc1ccc(OC(F)(F)F)cc1,0,0,0,0
N#Cc1ccc(OCC(=O)OCC(=O)Nc2ccc(N3CCOCC3)cc2)cc1,0,-,94,0
S=c1nc(-c2ccc(Cl)cc2)[nH][nH]1,0,0,-,0
CCOC(=O)c1sc2ncc([N+](=O)[O-])cc2c1N,0,0,0,0
CCOc1ccc(CSC2=NCCN2)cc1[N+](=O)[O-],0,0,99.1,0
O=C(CSc1ncnc2ccccc12)NCc1ccco1,0,0,99,0
CCOc1ccc(N2C(=O)C(Cl)=C(Nc3ccccc3O)C2=O)cc1,0,33,0,0
Cc1ccc(CN2CCNC(=O)C2CC(=O)NC2CCCCCC2)o1 (configuration not stated),347,0,0,0
CCN1C(=O)c2cccc3c(S(=O)(=O)Nc4ccc(O)c(C(=O)O)c4)ccc1c23,0,0,98,0
Cc1ccc(-c2nc(CSCC(=O)N3CCCC3)c(C)o2)cc1,0,0,99,0
O=C(O)/C=C/C(=O)Nc1ccc(C2(c3ccc(NC(=O)/C=C/C(=O)O)cc3)c3ccccc3-c3ccccc32)cc1,0,0,98,0
O=C1CCCC2=C1C(c1ccncc1)Nc1ccccc1N2 (configuration not stated),0,0,0,0
CCOc1cc(/C=C2\SC(=O)N=C2N)ccc1O,0,0,-,0
O=C(Nc1ccc2snnc2c1)N1CCOCC1,0,0,76.8,0
CCNS(=O)(=O)c1ccc(CCC(=O)NCc2ccc3c(c2)OCO3)cc1,0,0,0,0
O=S(=O)(O)c1cccc2cccc(Nc3ccccc3)c12,0,-,99,0
Cc1ccc(C(=O)Nc2nc3nc(-c4ccccc4)cc(=O)n3[nH]2)cc1,0,0,92,0
O=c1cc(-c2cccc([N+](=O)[O-])c2)[nH][nH]1,0,0,82,0
SMILES,Mot1-301 SUMO,M18AAP inhibitor,ALR inh,HIF act
NC1=NC[C@H](Cc2ccc(O)cc2)N1CC1CCCCC1,0,-,89.6,0
O=C1NC(=O)/C(=C\c2ccc(Sc3ccc(Cl)cc3)o2)N1,0,0,90,0
CCOc1ccc2[nH]c(C(=O)N/N=C/c3ccc(OC)cc3)cc2c1,0,0,0,0
C/C(=N\Nc1nc2ccc(Cl)cc2o1)c1ccccc1,0,0,0,0
Cc1ccc(-c2nc3ccccn3c2Nc2ccccc2)o1,0,0,99,0
O=S(=O)(NCC1CCCO1)c1ccc(NS(=O)(=O)c2ccc(F)cc2)cc1 (configuration not stated),0,0,-,0
CC1CCN(C(=O)C(=O)c2cn(CC(=O)N3CCCC3)c3ccccc23)CC1,0,0,0,0
CN(C)/C=C(\C#N)C(=O)Nc1ccccc1,0,0,0,0
Cn1nnnc1SCCNC/C=C/c1ccccc1,0,0,0,0
O=C1CC(Nc2ccccc2)C(=O)N1c1ccc(N2CCOCC2)cc1 (configuration not stated),0,0,0,-
CCN(CC)c1ccc(/C=N/N2CCN(c3ccccc3OC)CC2)cc1,0,0,99.0,0
COc1cc2c(cc1OC)C(C)N(C(C)=O)CC2 (configuration not stated),0,0,0,0
Cc1ccccc1S(=O)(=O)NCC1CCCO1 (configuration not stated),0,0,0,0
CCCNC(=S)Nc1ccc(CC(=O)OC)cc1,0,0,0,0
COc1cc(OC)cc(C(=O)c2c(C)c(C#N)c3ccccn23)c1,-,0,-,0
Nc1ccc(NC(=O)c2cccc(C(=O)Nc3ccc(N)cc3Cl)c2)c(Cl)c1,0,0,99,0
CCOc1ccc(-c2nc(CSCC(=O)NCC3CCCO3)c(C)o2)cc1 (configuration not stated),0,0,99.5,0
CCCOc1ccc(-c2csc(N)n2)cc1[N+](=O)[O-],0,0,99,0
COc1ccc(NC(=O)CS(=O)CC(=O)Nc2ccc(OC)c(OC)c2)cc1 (configuration not stated),0,0,87,0
O=C(Nc1nc2ccccc2[nH]1)c1cc2ccccc2o1,0,0,0,0
COc1cc2c(cc1OC)C(C)N(C(=O)C1COc3ccccc3O1)CC2 (configuration not stated),755,0,0,0
CCOC(=O)C1(Cc2ccccc2Cl)CCN(C(=O)c2cnccn2)CC1,0,0,0,0
COc1ccc(NC(=O)NC2(C(=O)N3CCN4CCCC4C3)CCCCC2)cc1 (configuration not stated),0,0,0,0
COc1cc(NC(=O)CN2c3ccccc3CC2C)cc(OC)c1OC (configuration not stated),0,0,97,0
CCc1nnc(NC(=O)CCC(=O)NCCc2ccccc2)s1,0,0,0,0
SMILES,Mot1-301 SUMO,M18AAP inhibitor,ALR inh,HIF act
CCOc1ccc(CN(C(=O)c2cccs2)C2CCS(=O)(=O)C2)cc1 (configuration not stated),0,0,0,0
CC(=O)Nc1ccc(NC2=C(Cl)C(=O)c3ccccc3C2=O)cc1,-,0,-,0
CCC1(C)N(O)C(C)(C)C(c2ccc(F)cc2)=[N+]1[O-] (configuration not stated),0,29,0,0
COc1ccc([N+](=O)[O-])c(S(=O)(=O)c2ccccc2)n1,0,0,97.0,0
C=CCn1c(CNC(=O)c2cccs2)nnc1SCC(=O)c1ccc(Br)cc1,-,0,86,0
N#C/C(=C\c1cccnc1)c1nc2c(s1)CCCC2,0,0,97.6,0
Cc1nn(S(=O)(=O)c2ccccc2)c(C)c1S(=O)(=O)N1CCC(C)CC1,0,0,0,0
Cc1cccc(-n2c(-c3ccco3)n[nH]c2=S)c1,0,0,86,0
Cn1nnnc1SCC(=O)Nc1nc2c(s1)CCCC2,0,0,0,0
Cc1cc(NC(c2cccnc2)c2ccc3cccnc3c2O)no1 (configuration not stated),0,0,0,22
COc1ccc(N2CCN(S(=O)(=O)c3ccc4c(c3)CCCC4)CC2)c([N+](=O)[O-])c1,0,0,0,0
COc1ccc(CCNC(=O)CSc2ccc(NC(C)=O)cc2)cc1OC,0,0,98,0

# Screens as filed in PubChem.
